# Measured values: PubChem BioAssay (NCATS)
# Results filed as inconclusive are left out. Activity calls are given as the source filed them. Calls follow the shape of the dose curve; as a rule, active = well fitted cell-killing curve with a large enough effect; inconclusive = small, poorly fitted or top-dose-only effect; inactive = no such curve, though single readings can be large or run the other way.
# Assay: qHTS of pediatric cancer cell lines to identify multiple opportunities for drug repurposing: Primary screen for NB1643 cells (AID 1347099); also: nearly all actives have a fitted effect of over 50% in size
# Settings: NB1643 neuroblastoma viability, CellTiter-Glo luminescence, 48 h; series mostly up to 46 µM
# Source text: Drug repurposing or repositioning has been offered as a strategy for drug development in oncology programs. This approach has special potential for childhood cancers and other rare or orphan diseases, where the expected return on new drug development has been a disincentive to pharmaceuticals. […] In this project we exploit the poly-pharmacology of drugs to discover new indications via phenotypic screening of a panel of 19 well-characterized cell lines derived from solid tumors seen in children and adolescents. The goal is to identify approved drugs with previously unrecognized anticancer properties that has the potential to reveal new mechanisms and biological processes involved in carcinogenesis or drug resistance. We employed a titration-based paradigm (quantitative high-throughput screening or qHTS), where all compounds were tested at multiple concentrations for their effect on cell viability. Concentration-response curves (CRCs) were derived directly from the primary screen, and both potency and efficacy values were used to identify compounds with robust bioactivity profiles. We screened the NIH Chemical Genomics Center (NCGC) Pharmaceutical Collection (NPC) and Mechanism Interrogation Plate (MIPE) small molecule collections of approved and investigational compounds against these cell lines; and measured metabolically active cells after 48 hours of compound treatment as a proxy for cell viability. […] Assay Submitter: Nathalia J. Martinez, National Center for Advancing Translational Sciences, National Institutes of Health, Rockville, MD, USA; email: natalia.martinez@nih.gov Shen, M et al. Quantitative high-throughput phenotypic screening of pediatric cancer cell lines identifies multiple opportunities for drug repurposing. Oncotarget 2017 Dec 19;9(4):4758-4772. PMID 29435139.
# The cells were obtained from University of North Carolina (UNC), Pediatric Preclinical Testing Program (PPT), and Coriell Institute (CI). qHTS cell viability assay: Cells were assayed in growth media at a density of 500-1,000 cells/well. Five microliters of cells were dispensed into 1,536-well, white, solid-bottom, TC-treated plates (Greiner Bio One) using a multidrop dispenser and incubated at 37 degrees C, 5% CO2, under a humidified atmosphere for 5 hours. Twenty-three nanoliters of compounds and controls (neutral control DMSO or positive control bortezomib at final concentration of 2.3 µM) were subsequently transferred by Kalypsys pintool. For primary screens, the MIPE collection was tested at 11-point dilutions (final concentrations range from 0.78 nM to 46 µM) and the NPC collection at 8-point dilutions (final concentrations range from 0.59 nM to 46 µM). Compounds tested in follow-up screens were assayed at 11-point dilutions. Cells were incubated for 48 hours, followed by addition of 3 µL of CellTiter-Glo (Promega). After a 15 min incubation at room temperature, samples were analyzed for luminescence intensity using a ViewLux High-throughput CCD imager equipped with clear filters.
# Potency is read from the fitted curve at half-maximal effect.
row,SMILES,Potency
1,CN1CCC[C@H]1CCO[C@](C)(c1ccccc1)c1ccc(Cl)cc1,20.9 µM (active)
2,c1cc(OCCN2CCCCC2)cc(-c2n[nH]c3ccc(-c4ncn[nH]4)cc23)c1,5.9 µM (active)
3,CCCCC(C=O)NC(=O)C(CC(C)C)NC(=O)OCc1ccccc1 (stereo not given),26.4 µM (active)
4,C[C@H]1O[C@@H](n2cc(F)c(=O)[nH]c2=O)[C@H](O)[C@H]1O,18.7 µM (active)
5,CC(O)=C(C#N)C(=O)Nc1ccc(C(F)(F)F)cc1,23.5 µM (active)
6,O=C(NCCCCN1CCOCC1)c1cc2ccccc2o1,inactive
7,COc1ccc2nc3cc(Cl)ccc3c(Nc3cc(CN4CCCC4)c(O)c(CN4CCCC4)c3)c2n1,inactive
8,CC1(C)OC2CC3C4CC(F)C5=CC(=O)C=CC5(C)C4C(O)CC3(C)[C@]2(C(=O)CO)O1 (stereo not given in full),inactive
9,Cc1ccc(NC(=O)c2ccc(CN3CCN(C)CC3)cc2)cc1Nc1nc(-c2cccnc2)cs1,inactive
10,CCN1C[C@H](C)n2c(c(O)c3c(=O)n(Cc4ccc(F)c(Cl)c4)nc(C(=O)NC)c32)C1=O,inactive
11,C[C@]12C=CC(=O)C=C1CC[C@@H]1[C@@H]2[C@@H](O)C[C@@]2(C)[C@@H]1CC[C@]2(O)C(=O)CO,inactive
12,O=c1[nH]nc(OCCCc2ccc(Cl)cc2)c(NCc2cccnc2)c1Br,23.5 µM (active)
13,N#CC(=C1Nc2ccccc2S1)c1ccnc(OCc2ccc(CN3CCOCC3)cc2)n1,0.0526 µM (active)
14,CCc1cc(-c2n[nH]c(C)c2-c2ccc3c(c2)OCCO3)c(O)cc1O,10.5 µM (active)
15,O=C(Nc1ccccc1)Nc1ccc(-c2ccc(C(=O)[C@H]3CCC[C@H]3C(=O)O)cc2)cc1,inactive
16,CC(C)(OCc1nn(Cc2ccccc2)c2ccccc12)C(=O)O,inactive
17,Cc1nn(Cc2ccccc2Cl)c(C)c1CN(C)CC(O)COc1ccc(Cl)cc1 (stereo not given),14.8 µM (active)
18,O=C(O)c1ccc(O)c2ncc(N3CCOCC3)cc12,23.5 µM (active)
19,COc1c(C)cnc(Cn2cnc3c(Cl)nc(N)nc32)c1C,0.264 µM (active)
20,NS(=O)(=O)c1ccc(Nc2nc(OCC3CCCCC3)c3[nH]cnc3n2)cc1,18.7 µM (active)

row,SMILES,Potency
1,NCc1c[nH]c(=S)n1[C@H]1CCc2c(F)cc(F)cc2C1,9.35 µM (active)
2,COc1ccc(-c2ccc3ncc4c(c3c2)n(-c2ccc(N3CCNCC3)c(C(F)(F)F)c2)c(=O)n4C)cn1,0.264 µM (active)
3,COc1ccc(C=CC(=O)Nc2ccccc2C(=O)O)cc1OC,5.9 µM (active)
4,c1ccc(-c2oc3ncnc(NC[C@@H]4CCCO4)c3c2-c2ccccc2)cc1,2.64 µM (active)
5,NC(N)=Nc1nc(CSCCC(N)=NS(N)(=O)=O)cs1,8.33 µM (active)
6,Cn1c(=O)c(Oc2ccc(F)cc2F)cc2cnc(NC3CCOCC3)nc21,inactive
7,N#CC(c1ccc(Cl)cc1)c1c(Cl)cc(-n2ncc(=O)[nH]c2=O)cc1Cl (stereo not given),18.7 µM (active)
8,C[C@H](c1ccc(F)cc1CCCC(=O)O)N(c1cc(F)ccc1F)S(=O)(=O)c1ccc(Cl)cc1,14.8 µM (active)
9,CN(C)CCOc1ccc(-c2nc(-c3ccc4c(c3)CCC4=NO)c(-c3ccncc3)[nH]2)cc1,20.9 µM (active)
10,O=C(CC12CC3CC(CC(C3)C1)C2)Nc1cccc2nc(NCCNCCO)ccc12,13.2 µM (active)
11,CCCCc1ccc(NS(=O)(=O)c2ccc(C)c(C(=O)N3CCN(c4cccc(C)c4C)CC3)c2)cc1,23.5 µM (active)
12,COc1cc([C@@H]2c3cc4c(cc3[C@@H](O[C@@H]3O[C@@H]5CO[C@@H](C)O[C@@H]5[C@H](O)[C@@H]3O)[C@H]3COC(=O)[C@H]23)OCO4)cc(OC)c1O,0.662 µM (active)
13,O=C1NC(=O)C(c2cnc3ccccn23)=C1c1cn2c3c(cccc13)CN(C(=O)N1CCOCC1)CC2,20.9 µM (active)
14,COc1cc2nc(-c3cc(F)ccc3O)nc(N[C@@H]3CNC[C@@H]3C(C)(C)O)c2cc1OC,16.6 µM (active)
15,CC(C)CN(C[C@@H](O)[C@H](Cc1ccccc1)NC(=O)O[C@H]1CO[C@H]2OCC[C@H]21)S(=O)(=O)c1ccc(N)cc1,18.7 µM (active)
16,COc1cc(N2CCN(C)CC2)ccc1Nc1nc(N)c(C(=O)c2c(Cl)cccc2Cl)s1,14.8 µM (active)
17,CC(C)c1c(C(=O)Nc2ccccc2)c(-c2ccccc2)c(-c2ccc(F)cc2)n1CC[C@H](O)C[C@@H](O)CC(=O)O,20.9 µM (active)
18,Cc1ccc2c(=O)c3cccc(CC(=O)O)c3oc2c1C,14.8 µM (active)
19,C[C@H](CCC(=O)O)[C@H]1CC[C@H]2[C@H]3[C@@H](CC[C@]12C)[C@@]1(C)CC[C@@H](O)C[C@H]1C[C@@H]3O,inactive
20,CN[C@@H]1CN(c2ccc3c(=O)c(C(=O)O)cn(-c4nccs4)c3n2)C[C@@H]1OC,1.62 µM (active)
